From PubChem BioAssay (NCATS)
Records with an inconclusive call do not appear. Active and inactive are the calls of the source. Calls follow the shape of the dose curve; as a rule, active = well fitted curve in the direction sought with a large enough effect; inconclusive = small, poorly fitted or top-dose-only effect, or another doubt; inactive = no such curve, though single readings can be large; an effect the other way counts as inactive or inconclusive. Where a SMILES comes first, the peptide text is derived from it.

Experiments:
NIH3T3 = experiment: qHTS assay to identify novel small-molecules to repurpose for Merkel cell carcinoma treatment (AID 1296009); conditions: MCC and control cell lines, CellTiter-Glo viability, 72 h; at 44.8 µM (top of the series) unless noted; also: nearly all actives have a fitted effect of over 60% in size
Summary of the method: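 CellTiter-Glo luminescence after 72 hr compound exposure at 37 degree celsius gave cell viability. Libraries NPC and MIPE were run as 8- and 11-point dose responses; RLUs normalized to DMSO (negative) and no-cell (cytotoxicity) controls.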

C33A = experiment: Primary qHTS to identify gynecologic anti-cancer compounds using libraries of approved drugs and bioactive compounds (AID 1345084); conditions: Gynecologic cancer cell panel viability, ATPlite luminescence, 48 h; series mostly up to 57.5 µM; also: % is scaled to controls: 0 for no effect and ±100 for the full control effect; nearly all actives have a fitted effect of over 55% in size
Summary of the method: (§1)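 Measured: luminescence after ATPlite addition (15 min, RT). Exposure: 48 h, 37 C, 5% CO2.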

CAOV3 = experiment: as above; conditions: Gynecologic cancer cell panel viability, ATPlite luminescence, 48 h; series mostly up to 57.5 µM
Summary of the method: as §1

CASKI = experiment: as above; conditions: Gynecologic cancer cell panel viability, ATPlite luminescence, 48 h; series mostly up to 57.5 µM
Summary of the method: as §1

Es-2 = experiment: as above; conditions: Gynecologic cancer cell panel viability, ATPlite luminescence, 48 h; series mostly up to 57.5 µM
Summary of the method: as §1

HeLa = experiment: as above; conditions: Gynecologic cancer cell panel viability, ATPlite luminescence, 48 h; series mostly up to 57.5 µM
Summary of the method: as §1

Hek293T = experiment: as above; conditions: Gynecologic cancer cell panel viability, ATPlite luminescence, 48 h, control line for the selectivity index; series mostly up to 57.5 µM
Summary of the method: as §1

C[C@@H]1CC[C@]2(C(=O)O)CC[C@]3(C(=O)O)C(=CCC4[C@@]5(C)CC[C@H](O[C@@H]6O[C@@H](C)[C@H](O[C@@H]7O[C@H](CO)[C@@H](O)[C@H](O)[C@H]7O)[C@@H](O)[C@H]6O)C(C)(C)C5CC[C@]43C)C2[C@H]1C (stereo not given in full)
inactive: outcome (NIH3T3) inactive [at 17.4 µM] | Potency (C33A) | Potency (CAOV3) | Potency (CASKI) | Potency (Es-2) | Potency (HeLa) | Potency (Hek293T)

CC1C(=O)CC2C3C(O)CC(C(=O)O)C12CC3(C)C (stereo not given)
inactive: outcome (NIH3T3) | Potency (C33A) | Potency (CAOV3) | Potency (CASKI) | Potency (Es-2) | Potency (HeLa) | Potency (Hek293T)

C=C(C)[C@@H]1CC[C@](C)(O)[C@@H](OC(=O)c2ccccc2)C1
inactive: outcome (NIH3T3) | Potency (C33A) | Potency (CAOV3) | Potency (CASKI) | Potency (Es-2) | Potency (HeLa) | Potency (Hek293T)

COC1CC(OC2CCC3(C)C(=CCC4C3CCC3(C)C(C(C)O)CCC43O)C2)OC(C)C1OC1OC(C)C(OC2OC(COC3OC(COC4OC(CO)C(O)C(O)C4O)C(O)C(O)C3O)C(O)C(O)C2O)C(OC)C1O (stereo not given)
inactive: outcome (NIH3T3) inactive [at 9.27 µM] | activity change, negative = cytotoxicity (C33A) 3.94% [at 11.6 µM] | activity change, negative = cytotoxicity (CAOV3) 2.24% [at 11.6 µM] | activity change, negative = cytotoxicity (CASKI) 16.9% [at 11.6 µM] | activity change, negative = cytotoxicity (Es-2) 1.08% [at 11.6 µM] | activity change, negative = cytotoxicity (HeLa) -2.66% [at 11.6 µM] | activity change, negative = cytotoxicity (Hek293T) -3% [at 11.6 µM]

CC(C(=O)O)C1CCC2(C)C3C(=O)C=C4C(CCC(=O)C4(C)C)C3(C)CCC12C (stereo not given)
inactive: outcome (NIH3T3) inactive [at 17.4 µM] | Potency (C33A) | Potency (CAOV3) | Potency (CASKI) | Potency (Es-2) | Potency (HeLa) | Potency (Hek293T)

COc1cc(C(C)=O)ccc1O[C@@H]1O[C@H](CO[C@@H]2O[C@@H](C)[C@H](O)[C@@H](O)[C@H]2O)[C@@H](O)[C@H](O)[C@H]1O
inactive: outcome (NIH3T3) inactive [at 17.4 µM] | Potency (C33A) | Potency (CAOV3) | Potency (CASKI) | Potency (Es-2) | Potency (HeLa) | Potency (Hek293T)

CC(=O)N(O)CCCCCN1C(=O)CCC1=O
inactive: outcome (NIH3T3) | Potency (C33A) | Potency (CAOV3) | Potency (CASKI) | Potency (Es-2) | Potency (HeLa) | Potency (Hek293T)

C[C@@H](O)[C@H](N)C(=O)N1CCC[C@H]1C(=O)N1CCC[C@H]1C(=O)N[C@H](C(N)=O)[C@@H](C)O (H-TPPT-NH2)
inactive: outcome (NIH3T3) inactive [at 9.27 µM] | activity change, negative = cytotoxicity (C33A) 10.5% [at 11.6 µM] | activity change, negative = cytotoxicity (CAOV3) 3.79% [at 11.6 µM] | activity change, negative = cytotoxicity (CASKI) 7.08% [at 11.6 µM] | activity change, negative = cytotoxicity (Es-2) -3.74% [at 11.6 µM] | activity change, negative = cytotoxicity (HeLa) 8.64% [at 11.6 µM] | activity change, negative = cytotoxicity (Hek293T) 17.1% [at 11.6 µM]

COc1cc2c(cc1O)C1(Cc3ccc4c(c3C1=O)OCO4)N(C)CC2 (stereo not given)
inactive: outcome (NIH3T3) | Potency (C33A) | Potency (CAOV3) | Potency (CASKI) | Potency (Es-2) | Potency (HeLa) | Potency (Hek293T)

CC1(C)CCC(C)(C)c2cc([C@@H](O)C(=O)Nc3ccc(C(=O)O)cc3F)ccc21
inactive: outcome (NIH3T3) | Potency (C33A) | Potency (CAOV3) | Potency (CASKI) | Potency (Es-2) | Potency (HeLa) | Potency (Hek293T)

O=C(O)c1ccc(CCCc2ccc(OCCc3ccc(F)cc3)cc2)o1
inactive: outcome (NIH3T3) | Potency (C33A) | Potency (CAOV3) | Potency (CASKI) | Potency (Es-2) | Potency (HeLa) | Potency (Hek293T)

O=C1N(CC2CCCCN2)CCN1c1ccccc1 (stereo not given)
inactive: outcome (NIH3T3) | Potency (C33A) | Potency (CAOV3) | Potency (CASKI) | Potency (Es-2) | Potency (HeLa) | Potency (Hek293T)

Cc1nn(C)c2c1C(c1ccc(C(F)(F)F)cc1)C(C#N)=C(N)O2 (stereo not given)
inactive: outcome (NIH3T3) | Potency (C33A) | Potency (CAOV3) | Potency (CASKI) | Potency (Es-2) | Potency (HeLa) | Potency (Hek293T)

CC(=O)O[C@@H]1C[C@]2(C)[C@@]3(CCC4[C@@]5(C)CC[C@H](O[C@@H]6O[C@H](C(=O)O)[C@@H](O)[C@H](O[C@@H]7O[C@H](CO)[C@H](O)[C@H](O)[C@H]7O[C@@H]7O[C@@H](C)[C@H](O)[C@@H](O)[C@H]7O[C@@H]7OC[C@](O)(CO)[C@H]7O)[C@H]6O[C@@H]6O[C@H](CO)[C@H](O)[C@H](O)[C@H]6O)C(C)(C)C5CC[C@]42C)O[C@@H](O)[C@]12C3CC(C)(C)[C@@H](OC(=O)/C=C/c1ccc(O)c(O)c1)[C@@H]2OC(=O)/C=C/c1ccccc1 (stereo not given in full)
inactive: outcome (NIH3T3) inactive [at 9.27 µM] | activity change, negative = cytotoxicity (C33A) 8.85% [at 6.55 µM] | activity change, negative = cytotoxicity (CAOV3) 0.993% [at 6.55 µM] | activity change, negative = cytotoxicity (CASKI) 8% [at 6.55 µM] | activity change, negative = cytotoxicity (Es-2) -3.99% [at 6.55 µM] | activity change, negative = cytotoxicity (HeLa) 2.04% [at 6.55 µM] | activity change, negative = cytotoxicity (Hek293T) 0.066% [at 6.55 µM]

C[C@@H]1C[C@H](O)/C=C/[C@H](O)[C@@H](O)CC(=O)O1
inactive: outcome (NIH3T3) | Potency (C33A) | Potency (CAOV3) | Potency (CASKI) | Potency (Es-2) | Potency (HeLa) | Potency (Hek293T)

Cc1onc(-c2ccccc2)c1C(=O)N[C@@H]1C(=O)N2[C@@H]1SC(C)(C)[C@@H]2C(=O)O
inactive: outcome (NIH3T3) | Potency (C33A) | Potency (CAOV3) | Potency (CASKI) | Potency (Es-2) | Potency (HeLa) | Potency (Hek293T)

OC1COC(OCC2OC(OCCc3ccccc3)C(O)C(O)C2O)C(O)C1O (stereo not given)
inactive: outcome (NIH3T3) inactive [at 17.4 µM] | Potency (C33A) | Potency (CAOV3) | Potency (CASKI) | Potency (Es-2) | Potency (HeLa) | Potency (Hek293T)

CC(=O)NCCCCn1c2c(c3ccccc31)C(=O)NCC2
inactive: outcome (NIH3T3) | Potency (C33A) | Potency (CAOV3) | Potency (CASKI) | Potency (Es-2) | Potency (HeLa) | Potency (Hek293T)

CC(CCC1C(C(=O)O)=CC(=O)CC1(C)C)O[C@@H]1O[C@H](CO)[C@@H](O)[C@H](O)[C@H]1O (stereo not given in full)
inactive: outcome (NIH3T3) | Potency (C33A) | Potency (CAOV3) | Potency (CASKI) | Potency (Es-2) | Potency (HeLa) | Potency (Hek293T)

CC(=O)OC[C@@]12[C@H](O)C[C@@H](C)[C@]3(C[C@@H](c4ccoc4)OC3=O)[C@H]1C[C@H](O)C[C@]21CO1
inactive: outcome (NIH3T3) inactive [at 17.4 µM] | Potency (C33A) | Potency (CAOV3) | Potency (CASKI) | Potency (Es-2) | Potency (HeLa) | Potency (Hek293T)
